Results as given in the supplement of paper PMC8975748.
Counter-ions that a name gives are not always drawn.

test system: Saccharomyces cerevisiae BY4741 SeMeCo community; test: z-score of subpopulation abundance vs DMSO median, subpopulation auxotrophic for HLUM; higher = larger share of this subpopulation than in DMSO controls; conditions: 10 µM; 24 h; SM minimal medium; subpopulation (auxotrophy): HLUM
Experimental: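 Fluorescent four-plasmid SeMeCo (self-establishing metabolically cooperating S. cerevisiae BY4741 community; plasmids pH-mRuby2, pL-mWasabi, pU-eCFP, pM-TagRFP657) was grown 24 h in minimal SM medium with each Selleck FDA-approved drug at 10 µM in 384-well plates. Cells were fixed and imaged by high-content confocal microscopy. For each auxotrophic subpopulation (and the prototroph), a z-score gives the deviation from the DMSO vehicle-control population median.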

SMILES	z-score of subpopulation abundance
O=C(O)C[C@H](O)C[C@H](O)/C=C/c1c(C2CC2)nc2ccccc2c1-c1ccc(F)cc1 [Pitavastatin Calcium]	1.55
CC[C@H](Nc1ncnc2[nH]cnc12)c1nc2cccc(F)c2c(=O)n1-c1ccccc1 [Idelalisib (CAL-101, GS-1101)]	-0.62
CN1CCN(c2cc3c(cc2F)c(=O)c(C(=O)O)cn3-c2ccc(F)cc2)CC1 [Difloxacin hydrochloride]	0.23
O=C(c1ccc(OCCN2CCCCC2)cc1)c1c(-c2ccc(O)cc2)sc2cc(O)ccc12 [Raloxifene HCl]	-0.56
CN1CCN(CCCN2c3ccccc3Sc3ccc(Cl)cc32)CC1 [Prochlorperazine dimaleate salt]	0.48
Cc1cc(-n2c(=O)[nH]c(=O)n(C)c2=O)ccc1Oc1ccc(SC(F)(F)F)cc1 [Toltrazuril]	0.28
C=CC[C@@H]1/C=C(\C)C[C@H](C)C[C@H](OC)[C@H]2O[C@@](O)(C(=O)C(=O)N3CCCC[C@H]3C(=O)O[C@H](/C(C)=C/[C@@H]3CC[C@@H](O)[C@H](OC)C3)[C@H](C)[C@@H](O)CC1=O)[C@H](C)C[C@@H]2OC [Tacrolimus (FK506)]	2.77
COc1ccnc(C[S+]([O-])c2nc3cc(-n4cccc4)ccc3[nH]2)c1C (stereo not given) [Ilaprazole sodium]	0.94
CC(c1cc2ccccc2s1)N(O)C(N)=O (stereo not given) [Zileuton]	0
C[C@H](NCc1ccc(OCc2cccc(F)c2)cc1)C(N)=O [Safinamide Mesylate]	0.33
Cc1cc(/C=C/c2ccc3cc(N(C)C)ccc3[n+]2C)c(C)n1-c1ccccc1 [pyrvinium]	-0.49
CCCN[C@H]1CCc2nc(N)sc2C1 [Pramipexole 2HCl Monohydrate]	-0.69
Cc1cc(=O)n(-c2ccccc2)n1C [Antipyrine]	-0.47
CC(=O)Oc1ccccc1C(=O)O [Aspirin]	-0.5
CC(=O)C1C(=O)C=C(C)OC1=O (stereo not given) [Sodium dehydroacetate]	1.61
COc1ccc(CN2CCN(C(c3ccc(F)cc3)c3ccc(F)cc3)CC2)c(OC)c1OC [Lomerizine 2HCl]	-0.64
CCCCc1oc2ccccc2c1C(=O)c1cc(I)c(OCCN(CC)CC)c(I)c1 [Amiodarone HCl]	5.2
CCCCCOc1ccc(-c2cc(-c3ccc(C(=O)N[C@H]4C[C@@H](O)[C@@H](O)NC(=O)[C@@H]5[C@@H](O)[C@@H](C)CN5C(=O)[C@H]([C@H](O)CC(N)=O)NC(=O)[C@H]([C@H](O)[C@@H](O)c5ccc(O)c(OS(=O)(=O)O)c5)NC(=O)[C@@H]5C[C@@H](O)CN5C(=O)[C@H]([C@@H](C)O)NC4=O)cc3)no2)cc1 [Micafungin Sodium]	86.5
O=C1CN(/N=C/c2ccc(-c3ccc([N+](=O)[O-])cc3)o2)C(=O)N1 [Dantrolene sodium]	0.72
CS(=O)(=O)c1ccc([C@@H](O)[C@@H](CO)NC(=O)C(Cl)Cl)cc1 [Thiamphenicol]	-0.23

SMILES	z-score of subpopulation abundance
CC1CCc2cc(F)cc3c(=O)c(C(=O)O)cn1c23 (stereo not given) [Flumequine]	0.55
COCCCN1CCC(NC(=O)c2cc(Cl)c(N)c3c2OCC3)CC1 [Prucalopride Succinate]	2.43
COC(=O)C1=C(C)NC(C)=C(C(=O)OC)C1c1ccccc1[N+](=O)[O-] [Nifedipine]	1.1
CN(Cc1cnc2nc(N)nc(N)c2n1)c1ccc(C(=O)N[C@@H](CCC(=O)O)C(=O)O)cc1 [Methotrexate]	6.15
O=C(NCCO[N+](=O)[O-])c1cccnc1 [Nicorandil]	-0.37
COc1ccc(CNc2nc(N3CCC[C@H]3CO)ncc2C(=O)NCc2ncccn2)cc1Cl [Avanafil]	-0.54
CCC[C@@H]1C[C@@H](C(=O)N[C@@H]([C@H]2O[C@H](SC)[C@H](O)[C@@H](O)[C@H]2O)[C@H](C)Cl)N(C)C1 [Clindamycin HCl]	0.72
C=C[C@]1(C)C[C@@H](OC(=O)CS[C@@H]2C[C@H]3CC[C@@H](C2)N3C)[C@]2(C)[C@H](C)CC[C@]3(CCC(=O)[C@H]32)[C@@H](C)[C@@H]1O [Retapamulin]	0.65
O=C1NC(=O)C(c2ccccc2)(c2ccccc2)N1 [Phenytoin]	-0.04
CC[C@@]1(O)C(=O)OCc2c1cc1n(c2=O)Cc2cc3cc(O)ccc3nc2-1 [(S)-10-Hydroxycamptothecin]	-0.28
NS(=O)(=O)Cc1noc2ccccc12 [Zonisamide]	1.75
Clc1ccc(CSC(Cn2ccnc2)c2ccc(Cl)cc2Cl)cc1 (stereo not given) [Sulconazole Nitrate]	10.5
Clc1ccc(COC(Cn2ccnc2)c2ccc(Cl)cc2Cl)c(Cl)c1 (stereo not given) [Miconazole Nitrate]	9.42
O=C1C(N(CO)C(=O)NCO)N(CO)C(=O)N1CO (stereo not given) [Diazolidinyl urea]	0.51
O=C1Cc2cc(CCN3CCN(c4nsc5ccccc45)CC3)c(Cl)cc2N1 [Ziprasidone HCl]	0.44
O=C1NCC2(CCN(CCc3ccccc3)CC2)O1 [Fenspiride HCl]	1.16
CCC(C)n1ncn(-c2ccc(N3CCN(c4ccc(OCC5COC(Cn6cncn6)(c6ccc(Cl)cc6Cl)O5)cc4)CC3)cc2)c1=O (stereo not given) [Itraconazole]	7.85
COc1cccc(-c2c(C)n(Cc3c(F)cccc3C(F)(F)F)c(=O)n(C[C@H](NCCCC(=O)O)c3ccccc3)c2=O)c1F [Elagolix Sodium]	-0.29
Cc1c[nH]c(=O)[nH]c1=O [Thymine]	0.51
COc1ccccc1OCC(O)CN1CCN(CC(=O)Nc2c(C)cccc2C)CC1 (stereo not given) [Ranolazine]	0.5
